# Experimental data taken from PubChem BioAssay AID652106 (National Center for Advancing Translational Sciences (NCATS), 2013).
# About 500 (0.14%) of roughly 370,000 compounds were called active. Not shown: some 2% with an inconclusive outcome. Calls come from the whole dose curve; as a rule, active = well fitted activation curve with a large enough effect; inconclusive = small, poorly fitted or top-dose-only effect; inactive = no such curve, though single readings can be large or run the other way. The entries come from a sample that favours actives as a whole. A call without a number means that no potency is given here.
# Test: qHTS of alpha-syn Inhibitors; note: nearly all actives have a fitted effect of over 65% in size
# Conditions: Yeast expressing alpha-synuclein, BacTiter-Glo, 24 h; Potency: growth rescue; series mostly up to 46.1 µM
# Procedure, shortened: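 Rescue of yeast growth: cells expressing toxic alpha-synuclein, induced in galactose at OD600 0.02, incubated with compound 24 h at 30 C. ATP luminescence quantified growth; inhibitors of toxicity appear as activators.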
# Potency is the fitted concentration of half-maximal effect.
row,SMILES,Potency
1,CCOC(=O)c1ccc(NC2=CC(c3ccc(OCC)cc3)N(c3ccc(C(=O)OCC)cc3)C2=O)cc1 (stereo unspecified),inactive
2,O=C(Nc1nnc(C2COc3ccccc3O2)o1)c1ccc(F)cc1 (stereo unspecified),17.8 µM (active)
3,N#Cc1ccc[n+](CC(=O)c2ccc(O)c(O)c2)c1,inactive
4,OC(CBr)C[n+]1cccc2cc(Br)ccc21 (stereo unspecified),inactive
5,CC(C)C[C@@H](COCc1ccc(Cl)cc1)N1CCN(C(=O)c2ccc(Cl)cc2Cl)CCC1=O,15.8 µM (active)
6,ClC/C=C/C[n+]1ccccc1Cl,inactive
7,CCCCNC(=O)Cn1c(SCc2cccc(Cl)c2)nc2ccncc21,inactive
8,CCN(CC)c1ccc(/C=C/c2c(C)cnc3ccc(C)cc23)cc1,inactive
9,COc1cccc(C(=O)c2sc3nc(-c4ccccc4)cc(C(F)(F)F)c3c2N)c1,inactive
10,Cc1ccc(-n2c(SCC(=O)c3ccccc3)nc3c([nH]c4ccccc43)c2=O)cc1,inactive
11,C/C(=N\NC(=O)c1cccc([N+](=O)[O-])c1)c1cccnc1,inactive
12,COc1ccc(-c2[nH]ncc2CN(C)Cc2c(C)n[nH]c2C)c(OC)c1,inactive
13,O=[N+]([O-])c1ccc(/C=C/c2ccc3cccnc3c2)cc1,inactive
14,O=S(=O)(Nc1cccc2cccnc12)c1cccc2cccnc12,inactive
15,CSc1n[nH]c(-c2ccco2)n1,inactive
16,CCOc1ccc(NC(=O)CSc2nnc3c(n2)[nH]c2ccc(S(=O)(=O)N4CCOCC4)cc23)cc1,inactive
17,COc1cc2nc(N3CCCN(C)CC3)nc(NC3CC3)c2cc1OC,inactive
18,Cc1ccc(C(CNC(=O)Nc2ccccc2)N2CCN(C)CC2)cc1 (stereo unspecified),inactive
19,CS(=O)c1ccc(/C=C2\C=Cc3ccccc32)cc1 (stereo unspecified),inactive
20,O=S(=O)(c1cccc(C(F)(F)F)c1)N1CCN(c2nc(-c3cccs3)nc3ccccc23)CC1,inactive
21,CC1CCN(S(=O)(=O)c2ccc3c(c2)N(CC(=O)NCc2ccccc2Cl)C(=O)CO3)CC1,inactive
